Measurements from PubChem BioAssay (NCATS).
Records with an inconclusive call do not appear. Unmarked numbers belong to inactive results. Calls follow the shape of the dose curve; as a rule, active = well fitted inhibition curve with a large enough effect; inconclusive = small, poorly fitted or top-dose-only effect; inactive = no such curve, though single readings can be large or run the other way. Square brackets hold non-standard residues; d marks the D form. Peptide text beside a SMILES is read from it. PhLac = O=C(O)[CH](O)Cc1ccccc1; NMeV = CN[CH](C(=O)O)C(C)C

Target: Retinaldehyde dehydrogenase 3 (Homo sapiens) (UniProt P47895)
Experiment: qHTS for Inhibitors of the Aldehyde Dehydrogenase Family (ALDH1A3) Primary screen (AID 2061315);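 also: plate controls were DMSO vehicle for no effect and reference inhibitor for full effect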
Details: ALDH inhibition qHTS; series mostly up to 56 µM; activity change, negative = inhibition: at the top concentration

SMILES	activity change, negative = inhibition
COc1c(/C=C/C(C)(C)O)ccc2c1C(=O)OCc1cc(C)cc(O)c1O2	-16.6%
CC(C)C(C(=O)N1CCCC1C(=O)O)N(C)C(=O)C(O)Cc1ccccc1 (stereo not drawn) (H-[PhLac]-[NMeV]-Pro-OH; configuration not given here)	3%
C=CC(C)(CC/C=C(\C)CC/C=C(\C)CC(O)/C=C(\C)C(=O)O)O[C@@H]1O[C@H](CO)[C@@H](O)[C@H](O)[C@H]1O[C@@H]1O[C@H](CO)[C@@H](O)[C@H](O)[C@H]1O (stereo partly drawn)	11.2% [at 16.9 µM]
CC1OC(OC2CCC3(C)C(CCC4(C)C3CC=C3C5CC(C)(C)CCC5(C(=O)OC5OC(CO)C(O)C(O)C5O)CCC34C(=O)O)C2(C)C)C(O)C(O)C1O (stereo not drawn)	-2.16% [at 16.9 µM]
Cc1cc(Cn2cnc3c2CC(C(=O)O)N(C(=O)C(c2ccccc2)c2ccccc2)C3)ccc1N(C)C (stereo not drawn)	-1.97%
Cc1ccc([C@@H]2CC=C(C(=O)O)[C@H](c3ccc(C(C)(C)C)cc3)N2S(=O)(=O)c2ccc(C)cc2)cc1	-15.9%
CC(C)C1=CCC(C)(O)C(OC2OC(CO)C(O)C(O)C2O)C1 (stereo not drawn)	-8.88%
CC(=O)OCC1OC(OC2COC(OC3COC(OC4C(OC5C(CO)OC(OC6CCC7(C)C(CCC8(C)C7CC=C7C9CC(C)(C)CCC9(C(=O)OC9OC(CO)C(O)C(O)C9OC9OCC(OC%10OCC(O)(CO)C%10O)C(O)C9O)C(O)CC78C)C6(C)C)C(O)C5O)OCC(O)C4O)C(O)C3O)C(O)C2O)C(OC(=O)/C=C/c2ccccc2)C(O)C1OC(C)=O (stereo not drawn)	-8.22% [at 11.2 µM]
Cc1cccc(-c2[nH]ncc2-c2ccnc3ccccc23)n1	51.7%
CC1(C)CCCC2(C)C1C(O)C=C(CO)C2(O)C(=O)O (stereo not drawn)	0.198%
C[C@H]1[C@H](C)CC[C@]2(C(=O)O[C@@H]3O[C@H](CO)[C@@H](O)[C@H](O)[C@H]3O)CC[C@]3(C(=O)O)C(=CCC4[C@@]5(C)CC[C@H](O[C@@H]6O[C@H](CO)[C@@H](O)[C@H](O)[C@H]6O)C(C)(C)C5CC[C@]43C)[C@H]12 (stereo partly drawn)	-17.7% [at 16.9 µM]
CC(=O)O[C@@H]1[C@@H](OC(C)=O)[C@H](C)O[C@@H](O[C@H]2[C@@H]3C=CO[C@@H](O[C@@H]4O[C@H](CO)[C@@H](O)[C@H](O)[C@H]4O)[C@@H]3[C@@]3(CO)O[C@@H]23)[C@@H]1OC(=O)/C=C/c1ccccc1	13.8% [at 16.9 µM]
O=C(CSc1nc2ccccc2c(=O)n1-c1ccccc1)Nc1ccc2c(c1)CCC2	2.63%
